Compounds with a hit are over-represented: about 1.5% of the library has one in this group of screens.
S1P3 antagonist: blocks the human S1P3 receptor; CHO S1P3 NFAT-BLA reporter, FRET fluorescence, antagonist mode; inhibition, % at 4.98 µM; hit rate 0.27% among 170,000;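 active means inhibition above the plate cutoff, the mean inhibition of test wells on that plate plus 3 SD, cut at about 28% in these data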;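 further: cells challenged with S1P at its EC80 of 0.8 µM; blue over green emission ratio from cleaved BLA substrate after 4 h stimulation; 0% = S1P-stimulated wells and 100% = unstimulated DMSO-only wells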
S1P4 antag: blocks the human S1P4 receptor; O95977; AID 1510; S1P4-expressing cells, antagonist mode, reporter read-out; inhibition, % at 4.98 µM; hit rate 0.26% among 220,000; in the data active means inhibition above about 29%;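 further: 0% = wells stimulated with agonist and 100% = vehicle wells without agonist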
Target sequence (O95977 whole entry, looked up): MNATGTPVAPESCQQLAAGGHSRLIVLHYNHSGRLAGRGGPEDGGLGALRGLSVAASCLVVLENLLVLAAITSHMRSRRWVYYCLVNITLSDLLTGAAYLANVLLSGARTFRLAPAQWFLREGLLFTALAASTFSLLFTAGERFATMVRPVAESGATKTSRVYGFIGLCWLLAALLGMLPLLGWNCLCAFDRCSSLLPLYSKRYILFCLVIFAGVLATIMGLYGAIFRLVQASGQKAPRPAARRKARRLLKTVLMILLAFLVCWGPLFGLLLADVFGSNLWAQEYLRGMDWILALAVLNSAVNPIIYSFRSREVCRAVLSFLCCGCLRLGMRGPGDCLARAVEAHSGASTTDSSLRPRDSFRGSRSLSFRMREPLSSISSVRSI
Insulin prom up: MIN6 insulin promoter up-regulation. MIN6 insulin promoter-GFP reporter, high-content imaging; hits give high values. z-score at 5 µM. hit rate 0.3% among 190,000. AID 1625;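 active means z-score above 3 at 5 µM with at least 500 cells counted in the well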
Hsp70 act: switches on Hsp70 transcription | HeLa Hsp70 promoter luciferase reporter, luminescence; scaled: vehicle 0, proteasome-inhibitor control 100% | activation, % at 10 µM | hit rate 0.04% among 200,000;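 active means activation above the mean across all tested compounds plus 3 SD, cutoff set per campaign, cut at about 5.5% in these data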;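 further: 100% = MG132 at 30 µM as the positive control and 0% = DMSO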
S1P4 agonist: human S1P4 receptor agonism | hit rate 0.35% among 220,000 | O95977 | activation, % at 4.98 µM | S1P4-expressing cell line, agonist reporter assay; in the data active means activation above about 11%;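 further: 0% = DMSO vehicle and 100% = reference agonist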
INS promoter inh: TRM-6 insulin promoter activity inhibition | inhibition, % at 2 µM | AID 1273 | hit rate 0.9% among 130,000 | TRM-6 cells (human fetal islet line), insulin promoter-eGFP reporter, imaging; reporter expression induced with tamoxifen;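 active means inhibition above the mean plus 3 SD, with well images judged a real hit on visual review, cut at about 60% in these data, passing the limit was not always enough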
The depositor's hits bear a star; i = inactive; ? = inconclusive; / = not tested or not shown.

SMILES	S1P3 antagonist	S1P4 antag	Insulin prom up	Hsp70 act	S1P4 agonist	INS promoter inh
CC(O)C(C(=O)OCc1ccc([N+](=O)[O-])cc1)N1C(=O)c2ccccc2C1=O (stereo not given)	-21	-25	-0.25	0	0	62*
O=C(c1cc(Cl)cc(Cl)c1)N1CCOCC1	-16	-1	-0.07	0	0	87*
COc1ccc2ccccc2c1CN1CCCC(CO)C1 (stereo not given)	-3	-5	0.38	0	0	13
O=C(NCCCn1ccnc1)Nc1ccc(Cl)c(Cl)c1	-19	8	-0.4	0	0	-27
c1ccc(CNc2nc(-c3cccs3)nc3ccccc23)nc1	-2	-20	0.56	0	1	92*
COc1cccc2cc(C(C)=O)c(=O)oc12	-11	-15	0.56	0	1	18
CC(=O)CSc1nnc(-c2cnccn2)n1-c1ccccc1	/	-10	0.52	0	1	-8
COc1cccc(N2C(=O)C(CC(=O)Nc3ccc(F)cc3)N(C3CCCCC3)C2=O)c1 (stereo not given)	103*	13	0.03	0	0	-15
CSC1=NCCN1C(=O)Cc1ccc(Cl)cc1	66*	-23	-0.48	0	2	/
CC1CC1C(=O)OCC(=O)NC(=O)NC12CC3CC(CC(C3)C1)C2 (stereo not given)	-13	-21	-1.2	0	0	100*
CCCc1c(C)[nH]c2ccccc2c1=O	/	10	0.17	0	1	71*
COc1ccc(CSCC(=O)N/N=C/c2ccccc2O)cc1	13	4	0.19	0	-1	75*
O=C(Cn1nnc(-c2cccs2)n1)N1c2ccccc2Sc2ccc(C(F)(F)F)cc21	/	0	/	0	1	80*
OCCN(C=NC1=NN(c2cccc(C(F)(F)F)c2)CC1)CCO	/	2	/	0	0	3
CC1CC(=O)C2=C(C1)OC(N)=C(C#N)C2c1coc2ccccc2c1=O (stereo not given)	-6	-3	3*	0	3	-32
O=C(CS(=O)(=O)c1ccccc1)Nc1nc(-c2ccc(F)cc2)cs1	4	22	-0.21	0	1	75*
CO/N=C(/CS(=O)(=O)Cc1ccccc1Cl)c1ccc(Cl)cc1Cl	/	-4	0.53	0	-2	16
O=c1[nH]c(/C=C/c2ccccc2OC(F)F)nc2c1cnn2-c1ccccc1	6	-16	3.2*	-1	1	-38
Cc1nnc(SCC(=O)c2ccc(Cl)cc2)s1	-4	-6	0.13	0	3	71*
O=C1Nc2ccccc2N(O)N1c1cc(-c2ccccc2)[nH]n1	9	22	0.41	0	2	85*
Cn1nc(C(=O)NCc2ccco2)c2ccccc2c1=O	-20	2	0.14	0	0	62*
CCC(=O)Nc1nnc(C(C)(C)C)s1	/	-4	-0.16	0	-4	-11
COc1ccc(/C=C(/C#N)C(=O)Nc2cc(C)ccc2C)cc1C(=O)O	/	-2	0.54	0	1	-17
CCOC(=O)C(C)(C)Sc1nc2c(cnn2-c2ccc(Cl)cc2)c(=O)[nH]1	49	-9	2.1	0	0	/
O=C(O)CCCCCN1C(=O)/C(=C\c2ccc(-c3ccc(Cl)cc3)o2)SC1=S	3	15	4.2*	/	-1	/
SMILES	S1P3 antagonist	S1P4 antag	Insulin prom up	Hsp70 act	S1P4 agonist	INS promoter inh
Cc1c(Nc2ncnc3c2cnn3-c2ccccc2)c(=O)n(-c2ccccc2)n1C	0	4	0.52	1	-3	10
CN(C)CCCNC1=CC(=O)CC(c2ccccc2)C1 (stereo not given)	-1	2	-0.4	0	0	83*
COc1ccc(NC2=C(c3ccc(OC)cc3)C(=O)c3ccccc32)cc1	4	5	/	0	0	9
Cc1ccc(NC(=O)COC(=O)CCc2ccc(S(=O)(=O)N3CCOCC3)cc2)cc1F	-3	-6	-0.6	0	0	/
CC(=O)N1C(C(=O)O)CSC1c1cccc(C)c1 (stereo not given)	/	-13	0.54	0	1	10
O=C(NCc1ccccn1)C(=O)NCc1ccccn1	-4	-8	0.06	0	0	80*
COc1cc(NC(=O)c2cccs2)c(C(=O)OCC(=O)NC(C)c2ccccc2)cc1OC (stereo not given)	/	6	-0.96	0	1	70*
O=C(CN1CCCCCC1=O)N1CCN(S(=O)(=O)c2cccs2)CC1	-5	-12	0.04	0	-1	-22
COc1cc2cc(C)c3nnc(SCC(=O)Nc4cc(C)on4)n3c2cc1OC	-12	-20	6*	0	1	/
CCCCSc1ncc(C(=O)OCC)c(N)n1	/	-5	/	0	0	80*
c1ccc(Nc2nc3ccccc3o2)cc1	/	-1	/	0	1	68*
Cc1ccc(C(=O)NCCCn2ccnc2)cc1[N+](=O)[O-]	/	7	5.5*	0	1	33
Cn1c(=O)cc(SCC(=O)N2CCN(c3ccccc3)CC2)c2ccccc21	/	14	-0.21	1	4	85*
CCN(CC)S(=O)(=O)c1ccc(C(=O)NCc2ccc3c(c2)OCO3)cc1	-14	2	-0.68	0	-1	79*
CCCCNc1nc2ccccc2[nH]1	/	-14	-0.08	0	2	100*
O=[N+]([O-])c1cccc(-n2cccc2/C=N/Nc2nc(N3CCCCC3)nc(N3CCCCC3)n2)c1	-14	-1	0.19	0	1	22
COc1ccc(OCC(=O)Nc2ccc3c(c2)nc(CN2CCN(C(C)=O)CC2)n3C)cc1	-2	-7	0.03	/	4	/
Cc1sc2ncnc(SCC(=O)NC3CC3)c2c1C	/	-6	0.56	0	2	100*
O=C(O)Cc1sc(Nc2ccc(F)cc2)nc1-c1cccs1	10	-14	-0.13	0	1	-15
CC(C)NC(=O)NS(=O)(=O)c1cnccc1N1CCCCC1	/	-22	/	0	-1	-69
COc1cccc(-c2csc3nc[nH]c(=O)c23)c1	9	1	1.3	0	1	89*
N#C/C(=C\C1=C(N2CCOCC2)C(=C/c2cccc([N+](=O)[O-])c2)/CC1)C(=O)Nc1ccccc1F	-9	-26	3.1*	0	2	i
Cc1cccc(NC2=C/C(=N/S(=O)(=O)c3cccs3)c3ccccc3C2=O)c1	-8	-3	?	0	6	8
CCCC(=O)Nc1ccc(-c2ccc(NC(=O)CCC)cc2)cc1	-1	-14	0.32	0	2	-50
O=C(O)CCCC(=O)Nc1cccc([N+](=O)[O-])c1	9	-18	0.19	0	-1	/
CCC(=NC(C)c1ccccc1)c1c(O)n(C)c(=O)n(C)c1=O (stereo not given)	35	-7	-6.4	0	0	81*
O=C(NCC1CCCO1)c1ccccn1 (stereo not given)	-13	-16	/	0	-2	75*
COCCNC(=O)Cc1ccc(F)cc1	-12	-8	3*	0	0	36

Screening results: PubChem BioAssay, several laboratories
